In PubChem BioAssay AID651725 (National Center for Advancing Translational Sciences (NCATS), 2012):
Among all 360,000 compounds or so, about 2,000 (0.56%) were called active. Not shown: some 2% with an inconclusive outcome. This is one part of a sample in which actives are shown more often than they occur. No stated cut-off is given here; in the data, active means activity change below about -65%; inconclusive means mostly about -30% to -63%; inactive means weaker than that.

target: Homeobox protein SIX1 (Homo sapiens) + Protein phosphatase EYA2 (Homo sapiens) (UniProt Q15475+O00167); experiment: qHTS Assay for Inhibitors of the Six1/Eya2 Interaction; conditions: AlphaScreen GST-Six1/His-Eya2 binding, biochemical; stronger effect = lower value
Sequence (O00167 whole entry, looked up): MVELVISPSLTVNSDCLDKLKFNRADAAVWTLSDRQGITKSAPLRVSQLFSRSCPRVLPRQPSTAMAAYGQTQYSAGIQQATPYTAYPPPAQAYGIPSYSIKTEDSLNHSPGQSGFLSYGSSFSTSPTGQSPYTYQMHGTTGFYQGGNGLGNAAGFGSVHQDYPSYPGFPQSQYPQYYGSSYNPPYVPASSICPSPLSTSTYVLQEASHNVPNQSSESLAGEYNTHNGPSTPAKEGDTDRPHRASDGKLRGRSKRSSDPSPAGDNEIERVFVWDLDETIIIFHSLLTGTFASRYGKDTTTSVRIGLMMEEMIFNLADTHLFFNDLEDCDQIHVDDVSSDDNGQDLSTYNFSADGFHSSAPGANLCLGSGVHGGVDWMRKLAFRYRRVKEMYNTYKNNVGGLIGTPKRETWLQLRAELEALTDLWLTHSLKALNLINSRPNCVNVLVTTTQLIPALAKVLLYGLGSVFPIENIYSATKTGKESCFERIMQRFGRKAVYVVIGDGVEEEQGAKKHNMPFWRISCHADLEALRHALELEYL
Sequence (Q15475 whole entry, looked up): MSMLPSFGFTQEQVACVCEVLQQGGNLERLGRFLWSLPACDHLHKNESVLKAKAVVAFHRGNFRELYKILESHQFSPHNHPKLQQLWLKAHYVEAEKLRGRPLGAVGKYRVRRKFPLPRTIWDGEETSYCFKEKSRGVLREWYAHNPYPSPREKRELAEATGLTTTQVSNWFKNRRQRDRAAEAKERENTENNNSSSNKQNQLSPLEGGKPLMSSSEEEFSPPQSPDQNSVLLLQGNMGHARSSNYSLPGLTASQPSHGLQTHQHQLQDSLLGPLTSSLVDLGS
How it was run: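 AlphaScreen with GST-Six1 and His-Eya2 (5X mix: 250 nM and 500 nM), glutathione donor and nickel acceptor beads; buffer 50 mM Tris pH 8.0, 300 mM NaCl, 1 mM TCEP; 1 h at 37 C in the dark.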
On the % scale 0 is the no-effect control and ±100 the full control effect.

Compound | activity change
CC(C)(C)OC(=O)NCCCCCNC(=O)c1nc[nH]c1C(=O)NCc1ccccc1 | -0.665% (inactive)
Cn1c(N)c(C(=O)COC(=O)c2ccc3ccccc3c2)c(=O)n(C)c1=O | -0.607% (inactive)
COC(=O)C1(C(=O)OC)C[C@H](c2ccccc2)N(Cc2ccccc2OC)[C@@H]1c1ccccc1 | 1.28% (inactive)
O=[N+]([O-])c1cccc(S(=O)(=O)NCc2ccccn2)c1 | -5.71% (inactive)
COC(=O)C[C@@H]1C=C[C@@H](NC(=O)c2cccnc2)[C@@H](CO)O1 | 13.6% (inactive)
CCCOc1ccc(Cc2c(O)nc(N)[nH]c2=O)cc1C | -5.12% (inactive)
CCOC(=O)c1cc2cc(OC)ccc2n1C1CCN(C)CC1 | 1.46% (inactive)
COc1cc(CC(=O)N2CCC(n3nccc3NC(=O)C3CC3)CC2)cc(OC)c1OC | -0.446% (inactive)
CCCC(C(=O)OCCN(CC)CC)(c1ccccc1)c1ccccc1 | -20.2% (inactive)
Nc1nnnn1/N=C/c1cccs1 | 2.77% (inactive)
Cc1ccc(S(=O)(=O)c2cc3c(=O)n4cccc(C)c4nc3n(CCc3ccccc3)c2=N)cc1C | 0.223% (inactive)
COc1ccc(NC(=O)CCCNC(=O)Cn2cnc3sc4c(c3c2=O)CCCC4)cc1OC | -5.21% (inactive)
O=C1CN(C(=O)c2ccccc2F)C(c2ccc(F)cc2)c2cc(F)ccc2N1 (stereo not given) | 10.1% (inactive)
Brc1ccccc1/C=N/Nc1nc2ccccc2o1 | -4.05% (inactive)
COc1ccc(NC(=O)CCC(=O)Nc2cc(OC)c(NC(=O)c3ccco3)cc2OC)c(OC)c1 | -72.1% (active)
CCOC(=O)[C@]12CCCC=C1N(CCC1=CCCCC1)C(=O)[C@H](CC(=O)N1CCOCC1)C2 | 8.54% (inactive)
Cc1cc(C)n2c(Nc3c(C)cccc3C)c(CCc3ccccc3)nc2n1 | -0.972% (inactive)
COc1ccc(-n2c(C)cc(C(=O)CN3C(=O)NC4(CCc5ccccc54)C3=O)c2C)cc1 (stereo not given) | -14.9% (inactive)
COc1ccc(Nc2nc(-c3cccnc3)nc3ccccc23)cn1 | -65.3% (active)
CCOC(=O)N1CCN(C(c2cccnc2)c2ccc3cccnc3c2O)CC1 (stereo not given) | -88.9% (active)
O=C(NCc1ccccc1Cl)C1CCC(CNc2c(N3CCCCC3)c(=O)c2=O)CC1 (stereo not given) | 5.37% (inactive)
CC(C)(C)OC(=O)NCCCCCNC(=O)c1[nH]cnc1C(=O)Nc1nccs1 | -76.4% (active)
CC1(C)OC(=O)C2=C(C[C@@H](C3CC3)O[C@H]2CCc2cccc(Cl)c2)O1 | 7.67% (inactive)

Compound | activity change
CCN(CC(=O)NC1CCS(=O)(=O)C1)S(=O)(=O)c1ccccc1 (stereo not given) | 9.89% (inactive)
Cc1ccc(-c2nc3c(Cl)cc(C(F)(F)F)cn3c2Cc2cccc(Cl)c2)cc1 | 1.53% (inactive)
O=C(Nc1ccc(F)cc1)C(CCc1ccccc1)N1CCN(CC(=O)N2CCCC2)CC1 (stereo not given) | 1.59% (inactive)
CCOc1ccc(N/C(N)=N/c2nc(C)c(C)c(=O)[nH]2)cc1 | 1.12% (inactive)
O=C(Oc1ccc(C(=S)N2CCOCC2)cc1)c1ccc(F)cc1 | -91.7% (active)
COc1cccc(-n2c(SCC(=O)NC3CCS(=O)(=O)C3)nc3ccccc3c2=O)c1 (stereo not given) | -0.378% (inactive)
Cc1c(Cl)c([N+](=O)[O-])nn1Cc1ccc(C(=O)N/N=C\c2cc(Cl)ccc2O)o1 | -71.9% (active)
NNC(=O)c1nnn(-c2nonc2N)c1CN1CCCC1 | 4.15% (inactive)
COCCNC(=O)CSc1nc(N)c(NC(=O)c2ccco2)c(=O)[nH]1 | 2.42% (inactive)
Cn1c(SCC(=O)Nc2ccc(Cl)cc2)nc(O)cc1=O | 7.12% (inactive)
O=C(Nc1cccnc1)c1cc2cc(Br)ccc2oc1=O | 17.5% (inactive)
CN1C(c2ccc(F)cc2)=CS/C1=C(/C#N)c1nnc2n1-c1ccccc1SC2 | -14.2% (inactive)
O=[N+]([O-])c1ccccc1S(=O)(=O)Nc1cccc2cccnc12 | -91.7% (active)
COC(=O)[C@@]12C[C@@H](CC(=O)NCCCCc3ccccc3)C(=O)N(Cc3ccccc3)C1=CCC(C)(C)C2 | -3.62% (inactive)
Cc1ccc(S(=O)(=O)N[C@H]2CCC[C@@H]2O)cc1 | 7.33% (inactive)
COC(=O)c1ccc2nc(-c3ccccc3)c(Cc3ccc(OC)cc3C)n2c1 | 0.0747% (inactive)
CCOC(=O)[C@]12CCCC=C1N(CCC1=CCCCC1)C(=O)[C@H](CC(=O)N1CCSCC1)C2 | -5.61% (inactive)
O=C(Nc1ccccc1F)C1C2C=CC3(O2)C1C(=O)N(c1cccnc1)C3C(=O)NC1CCCCC1 (stereo not given) | 4.1% (inactive)
CCOC(=O)c1c(C)oc2ccc(OCC(=O)N(CC)CC)cc12 | -68.9% (active)
O=C(O)c1ccc2c3c(cccc13)C(=O)N(OS(=O)(=O)c1ccccc1)C2=O | -77.1% (active)
Cc1cc(NC(=O)[C@H](C)NC(=O)c2ccco2)ccc1Br | 0.811% (inactive)
COc1cccc(/C=N\NC(=O)C2=NNC(=O)C2C)c1O (stereo not given) | -90.9% (active)
O=S1(=O)CC(N2CCSCC2)CN1Cc1cn(Cc2cccc(Cl)c2)nn1 (stereo not given) | 0.627% (inactive)

Compound | activity change
COc1ccc(S(=O)(=O)N[C@@H]2C=C[C@@H](CC(=O)N3CCc4ccccc4C3)O[C@@H]2CO)cc1 | -3.17% (inactive)
O=C(Nc1ccc(Br)cc1)c1cc(S(=O)(=O)Nc2ccccn2)ccc1Cl | -3.31% (inactive)
O=c1ccc2c(-c3ccccc3S(=O)(=O)O)c3ccc(O)c(O)c3oc-2c1O | -87.1% (active)
C=CCn1c(COc2cccc3cccnc23)nnc1SCC(=O)OC | 0.499% (inactive)
O=c1[nH]c2cccnc2n(CCNc2ncc(C(F)(F)F)cc2Cl)c1=O | 5.43% (inactive)
COc1ccc(S(=O)(=O)Nc2ccc(F)cc2)c(C)c1C | -0.291% (inactive)
Cc1ccc(C(=O)N2CCN(C3CCCCC3)CC2)s1 | -13.4% (inactive)
O=C(N/N=C/c1cccc(OC(=O)c2ccc([N+](=O)[O-])cc2)c1)c1cccnc1 | -3.98% (inactive)
Cc1ccc(S(=O)(=O)NC2CCCCCC2)cc1 | 8.84% (inactive)
O=C(CCN1C(=O)C2C3C=CC(C3)C2C1=O)Nc1ccccc1F (stereo not given) | 2.72% (inactive)
COc1ccc(NC(=O)C2(C)Cc3c(-c4cccc(NC(C)=O)c4)ccnc3O2)cc1OC (stereo not given) | -4.36% (inactive)
CCOC(=O)c1sc(/N=C/C2=C(O)CC(C)(C)CC2=O)c(C(=O)OCC)c1C | -0.173% (inactive)
Cc1c(N=Nc2ccc(N(C)C)cc2)c(=O)n(-c2ccccc2)n1C | -7.33% (inactive)
CCCCOCCCNC(=O)C[C@@H]1C[C@@]2(C(=O)OCC)CCCC=C2N(CCC2=CCCCC2)C1=O | -13.6% (inactive)
Cc1nc2c(OCc3ccc(Cl)cc3Cl)cccn2c1N(C)CC1CC1 | -5.16% (inactive)
COc1ccc(NC(=O)CCNC(=O)Cn2cnc3sc4c(c3c2=O)CCCC4)cc1OC | -2.73% (inactive)
O=C(CSc1nnc(-c2ccncc2)o1)Nc1cccc(Cl)c1 | -1.81% (inactive)
O=C1NC[C@@H](CCCCN2CCN(CCc3ccc(O)cc3)C(=O)C2=O)N(CC2CCCCC2)C1=O | 3.55% (inactive)
CC(C)(C)C(=O)CSc1nc2ccccc2o1 | 10% (inactive)
COc1ccc(-n2c(O)c(C=NCC(c3ccco3)N3CCCC3)c3ccccc3c2=O)cc1OC (stereo not given) | -13% (inactive)
C=CCOc1ccccc1/C=N/NC(=O)Cc1ccccc1 | -1.77% (inactive)
CC1(C(=O)NCc2ccccc2)CSCC(=O)N1CCCN1CCOCC1 (stereo not given) | -1.18% (inactive)
C=C(C)CNC(=S)N/N=C/c1ccccc1OCC(=O)O | 0.44% (inactive)

Compound | activity change
COc1cc(/C=N/NC(=S)Nc2cccnc2)cc(OC)c1O | 0% (inactive)
Cc1nc(N=C(N)N)nc2c(C)cccc12 | -72.7% (active)
Cn1c(CC(=O)Nc2ccccc2)nnc1SCC(=O)c1ccccc1 | 3.83% (inactive)
CC1Cc2[nH][nH]c(=O)c2C(C2CC2)O1 (stereo not given) | -3.07% (inactive)
CC(C)(C)C(=O)NCCCNc1ccc([N+](=O)[O-])cc1 | -1.69% (inactive)
O=C1CCN(CCCc2ccccc2)CCN1CCO | -23.5% (inactive)
COC(=O)[C@@]12C[C@@H](CC(=O)NCc3cccc(C(F)(F)F)c3)C(=O)N(Cc3ccco3)C1=CCC(C)(C)C2 | -8.64% (inactive)
COc1ccc(/C=N/N(C)C2=NS(=O)(=O)c3ccccc32)cc1OC | -67.9% (active)
COc1cc(N2CCCC2)c(OC)cc1/C=C(/C#N)c1cccc(Br)c1 | -67% (active)
Cc1ncc(CO)c(/C=N/NC(=O)c2cccc(S(=O)(=O)N3CCCC3)c2)c1O | -82.4% (active)
CC1CN(S(=O)(=O)c2cccc(C(F)(F)F)c2)CN1C(=O)N1CCOCC1 (stereo not given) | -0.306% (inactive)
CCCc1c(C(=O)Nc2ccc(F)cc2)cnn1-c1ccccc1 | 1.46% (inactive)
Cc1ccc(-n2ncc3c(Nc4cccc(C(=O)O)c4)ncnc32)cc1 | -66.4% (active)
CCN(CC)CCn1c(/N=C/c2cc(Br)ccc2O)nc2ccccc21 | 4.55% (inactive)
O=C1c2cccc3cccc(c23)C(=O)N1CCCCCc1n[nH]c(=S)o1 | -80.1% (active)
O=S1(=O)CCN(Cc2ccccc2)CC1 | -0.459% (inactive)
O=S(=O)(NCc1ccccc1)c1ccc(S(=O)(=O)N2CCCC2)cc1 | 0% (inactive)
CCC(C(=O)Nc1c(C)cccc1C)n1c(-c2cc(C)cs2)nc2ccccc21 (stereo not given) | 4.28% (inactive)
C/C(=N/NC(=O)CCc1ccccc1)c1ccco1 | 2.7% (inactive)
CC(=O)N1Cc2cc(C(=O)NCc3cccc(F)c3)nc(-c3cccc(C4=CCCCC4)c3)c2[C@H]1CCO | 0.697% (inactive)
CCC(C)C(CO)NC(=O)/C=C/[C@H]1O[C@@H](n2cnc3c(NC(=O)c4ccccc4)ncnc32)[C@H](O)[C@@H]1O (stereo not given in full) | -67.4% (active)
